Data: the supplement of paper PMC11006884
The full data set covers some 6,500 targets. This sample favours those with a hit. About 2% of all pairs of compound and target were hits.

These targets were tested with COC(=O)C#Cc1ccccc1 [methyl 3-phenylpropiolate] (assay: log2 ratio of iodoacetamide-alkyne labeling of the cysteine site, DMSO over compound (competition); higher = stronger covalent engagement of the cysteine by the compound, active = 1 or more). Conditions: 500 µM; treatment time 1 h; system: HEK293T cell lysate.
Procedure, shortened: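 HEK293T lysate at 2 mg/mL was treated with vehicle or electrophile (500 µM) for 1 h at ambient temperature, then labelled with iodoacetamide alkyne (1 h), clicked to sCIP-TMT reagents, pooled, digested with trypsin overnight at 37 °C, enriched on streptavidin and eluted with acid. Peptides were analysed by Orbitrap Eclipse LC-MS/MS with FAIMS and quantified in FragPipe, using duplicate channels and three replicates, with cysteines quantified in only one replicate excluded. The log2 competition ratio for each cysteine is the mean control-channel reporter intensity divided by the mean compound-channel reporter intensity.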

Sequence of UniProt Q6UB35 (Q6UB35 whole entry, looked up): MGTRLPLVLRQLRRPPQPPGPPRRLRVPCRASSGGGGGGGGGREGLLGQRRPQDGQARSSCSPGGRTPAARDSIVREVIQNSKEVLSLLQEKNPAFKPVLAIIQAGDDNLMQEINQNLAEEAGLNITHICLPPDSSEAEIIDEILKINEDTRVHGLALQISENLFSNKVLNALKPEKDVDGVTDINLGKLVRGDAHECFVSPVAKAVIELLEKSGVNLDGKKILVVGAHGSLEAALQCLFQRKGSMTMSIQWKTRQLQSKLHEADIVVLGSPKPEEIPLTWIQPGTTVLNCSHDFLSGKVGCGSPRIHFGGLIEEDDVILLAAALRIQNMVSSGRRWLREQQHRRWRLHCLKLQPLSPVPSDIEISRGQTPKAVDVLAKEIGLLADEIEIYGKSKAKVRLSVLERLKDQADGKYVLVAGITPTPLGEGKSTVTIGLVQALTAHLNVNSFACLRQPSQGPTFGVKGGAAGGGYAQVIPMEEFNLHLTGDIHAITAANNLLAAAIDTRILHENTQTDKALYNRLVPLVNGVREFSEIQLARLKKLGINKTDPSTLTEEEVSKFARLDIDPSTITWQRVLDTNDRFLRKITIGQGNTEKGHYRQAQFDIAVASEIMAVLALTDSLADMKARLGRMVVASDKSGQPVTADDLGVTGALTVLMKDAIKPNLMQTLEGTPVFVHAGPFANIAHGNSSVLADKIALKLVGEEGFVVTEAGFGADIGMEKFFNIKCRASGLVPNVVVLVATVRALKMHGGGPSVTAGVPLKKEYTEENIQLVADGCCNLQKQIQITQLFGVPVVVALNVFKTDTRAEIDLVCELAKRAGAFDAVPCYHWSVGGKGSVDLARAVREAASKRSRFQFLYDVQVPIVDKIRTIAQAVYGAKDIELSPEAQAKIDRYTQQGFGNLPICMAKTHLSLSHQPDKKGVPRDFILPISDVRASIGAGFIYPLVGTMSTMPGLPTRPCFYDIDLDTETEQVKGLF
Sequence of UniProt Q96IV0 (Q96IV0 whole entry): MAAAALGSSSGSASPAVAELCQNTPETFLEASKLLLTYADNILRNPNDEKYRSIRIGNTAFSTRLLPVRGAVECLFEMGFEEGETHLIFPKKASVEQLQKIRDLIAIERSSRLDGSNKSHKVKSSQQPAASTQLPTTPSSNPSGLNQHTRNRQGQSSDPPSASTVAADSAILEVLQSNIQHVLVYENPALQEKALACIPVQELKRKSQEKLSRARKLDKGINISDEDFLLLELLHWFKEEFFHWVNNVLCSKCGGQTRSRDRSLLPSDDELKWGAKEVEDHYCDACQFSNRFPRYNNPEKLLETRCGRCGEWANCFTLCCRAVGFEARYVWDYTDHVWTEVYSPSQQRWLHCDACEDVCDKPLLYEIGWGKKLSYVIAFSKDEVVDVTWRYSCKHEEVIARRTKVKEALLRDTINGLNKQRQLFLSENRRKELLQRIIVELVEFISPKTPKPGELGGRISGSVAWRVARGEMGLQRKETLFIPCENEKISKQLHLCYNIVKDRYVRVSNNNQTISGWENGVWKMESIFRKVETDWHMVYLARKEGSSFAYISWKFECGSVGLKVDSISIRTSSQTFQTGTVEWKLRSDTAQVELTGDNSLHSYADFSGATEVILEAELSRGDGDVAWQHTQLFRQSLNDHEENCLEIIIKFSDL
Sequence of UniProt Q8N5F7 (Q8N5F7 whole entry): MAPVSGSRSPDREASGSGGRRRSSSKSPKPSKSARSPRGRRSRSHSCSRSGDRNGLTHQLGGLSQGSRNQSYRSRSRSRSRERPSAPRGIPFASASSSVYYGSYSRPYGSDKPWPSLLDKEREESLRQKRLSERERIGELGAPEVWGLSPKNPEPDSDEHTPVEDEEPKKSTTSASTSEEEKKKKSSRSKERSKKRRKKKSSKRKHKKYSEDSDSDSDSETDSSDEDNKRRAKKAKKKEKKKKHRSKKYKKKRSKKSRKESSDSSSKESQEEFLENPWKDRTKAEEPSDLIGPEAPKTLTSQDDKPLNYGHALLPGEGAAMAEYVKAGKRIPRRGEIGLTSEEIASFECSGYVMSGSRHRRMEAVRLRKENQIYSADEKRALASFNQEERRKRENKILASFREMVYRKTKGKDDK
Sequence of UniProt Q8IY81 (Q8IY81 whole entry, looked up): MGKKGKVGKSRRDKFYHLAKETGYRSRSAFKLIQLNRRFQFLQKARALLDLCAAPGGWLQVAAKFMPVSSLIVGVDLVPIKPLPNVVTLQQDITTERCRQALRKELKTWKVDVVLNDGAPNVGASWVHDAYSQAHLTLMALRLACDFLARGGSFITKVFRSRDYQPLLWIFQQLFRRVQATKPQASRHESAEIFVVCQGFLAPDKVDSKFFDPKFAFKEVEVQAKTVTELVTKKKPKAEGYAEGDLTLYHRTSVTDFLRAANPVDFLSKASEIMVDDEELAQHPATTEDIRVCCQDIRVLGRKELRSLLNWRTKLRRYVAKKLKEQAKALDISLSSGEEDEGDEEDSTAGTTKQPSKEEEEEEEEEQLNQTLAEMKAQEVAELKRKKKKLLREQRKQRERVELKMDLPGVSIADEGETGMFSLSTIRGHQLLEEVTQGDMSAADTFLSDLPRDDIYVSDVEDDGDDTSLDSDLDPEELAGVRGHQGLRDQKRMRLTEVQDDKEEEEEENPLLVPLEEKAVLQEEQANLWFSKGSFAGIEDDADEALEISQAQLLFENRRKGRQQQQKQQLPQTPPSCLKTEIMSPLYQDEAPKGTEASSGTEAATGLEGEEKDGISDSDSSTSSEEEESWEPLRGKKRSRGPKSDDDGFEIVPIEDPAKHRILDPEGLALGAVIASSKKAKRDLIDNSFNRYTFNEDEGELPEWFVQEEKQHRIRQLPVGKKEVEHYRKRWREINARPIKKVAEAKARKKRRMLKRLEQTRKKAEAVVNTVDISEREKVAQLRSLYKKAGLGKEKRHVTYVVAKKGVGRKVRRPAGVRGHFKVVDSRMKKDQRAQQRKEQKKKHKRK
Sequence of UniProt Q99497 (Q99497 whole entry, looked up): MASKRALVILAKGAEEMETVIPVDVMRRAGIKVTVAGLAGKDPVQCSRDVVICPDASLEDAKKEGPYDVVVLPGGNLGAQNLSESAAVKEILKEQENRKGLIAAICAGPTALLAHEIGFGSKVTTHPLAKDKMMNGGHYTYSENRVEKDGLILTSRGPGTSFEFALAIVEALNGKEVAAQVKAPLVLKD
Sequence of UniProt Q86UP2 (Q86UP2 whole entry, looked up): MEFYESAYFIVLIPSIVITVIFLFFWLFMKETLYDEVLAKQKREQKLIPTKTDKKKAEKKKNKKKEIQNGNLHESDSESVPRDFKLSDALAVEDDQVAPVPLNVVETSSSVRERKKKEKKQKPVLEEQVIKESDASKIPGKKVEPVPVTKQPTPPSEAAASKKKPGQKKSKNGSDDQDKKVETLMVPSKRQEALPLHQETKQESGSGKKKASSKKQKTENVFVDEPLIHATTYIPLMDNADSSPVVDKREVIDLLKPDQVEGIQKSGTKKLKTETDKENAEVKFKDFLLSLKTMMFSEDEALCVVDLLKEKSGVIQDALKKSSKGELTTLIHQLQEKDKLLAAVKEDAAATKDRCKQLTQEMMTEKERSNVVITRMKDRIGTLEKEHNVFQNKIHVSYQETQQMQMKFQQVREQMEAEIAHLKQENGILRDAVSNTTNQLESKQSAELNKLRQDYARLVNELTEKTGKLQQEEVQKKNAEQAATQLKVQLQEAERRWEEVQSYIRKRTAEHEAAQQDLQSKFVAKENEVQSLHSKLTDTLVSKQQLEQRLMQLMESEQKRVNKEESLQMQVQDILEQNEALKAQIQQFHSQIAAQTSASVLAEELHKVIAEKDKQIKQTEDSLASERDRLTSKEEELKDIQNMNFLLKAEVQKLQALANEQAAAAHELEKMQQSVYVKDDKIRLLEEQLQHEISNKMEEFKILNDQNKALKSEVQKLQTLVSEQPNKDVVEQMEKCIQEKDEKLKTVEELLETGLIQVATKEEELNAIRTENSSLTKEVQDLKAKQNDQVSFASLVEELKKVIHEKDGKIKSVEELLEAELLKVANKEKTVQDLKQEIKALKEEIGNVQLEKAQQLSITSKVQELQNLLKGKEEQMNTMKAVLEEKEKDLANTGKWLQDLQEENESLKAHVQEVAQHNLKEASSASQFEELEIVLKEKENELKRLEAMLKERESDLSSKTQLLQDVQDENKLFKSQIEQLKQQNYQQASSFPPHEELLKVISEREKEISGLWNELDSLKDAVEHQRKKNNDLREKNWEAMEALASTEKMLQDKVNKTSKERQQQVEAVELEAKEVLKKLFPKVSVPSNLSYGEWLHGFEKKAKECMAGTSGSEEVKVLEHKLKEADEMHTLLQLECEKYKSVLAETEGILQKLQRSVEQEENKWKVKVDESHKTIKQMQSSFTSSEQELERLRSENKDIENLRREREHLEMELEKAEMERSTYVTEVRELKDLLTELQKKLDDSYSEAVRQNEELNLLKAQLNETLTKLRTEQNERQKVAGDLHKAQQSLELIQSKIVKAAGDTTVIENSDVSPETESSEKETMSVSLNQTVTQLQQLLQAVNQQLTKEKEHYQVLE
Sequence of UniProt Q96BH1 (Q96BH1 whole entry): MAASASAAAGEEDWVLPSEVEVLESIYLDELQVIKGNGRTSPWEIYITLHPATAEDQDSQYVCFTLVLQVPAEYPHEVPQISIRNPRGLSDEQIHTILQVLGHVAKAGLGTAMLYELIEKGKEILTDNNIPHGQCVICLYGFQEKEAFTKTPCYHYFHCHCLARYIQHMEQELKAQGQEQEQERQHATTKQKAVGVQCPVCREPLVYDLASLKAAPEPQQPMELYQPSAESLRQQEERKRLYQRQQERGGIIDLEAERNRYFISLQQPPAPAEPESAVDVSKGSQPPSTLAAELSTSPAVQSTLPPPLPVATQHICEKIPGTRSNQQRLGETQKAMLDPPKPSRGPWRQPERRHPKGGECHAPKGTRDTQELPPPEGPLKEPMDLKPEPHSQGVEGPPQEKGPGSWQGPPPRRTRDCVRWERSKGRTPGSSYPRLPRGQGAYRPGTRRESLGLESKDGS

Target | log2 ratio of iodoacetamide-alkyne labeling
DIDO1 C455 (UniProt Q9BTC0) | 0.67 (inactive)
MTHFD1L C778 (UniProt Q6UB35) | 1.1 (active)
FTSJ3 C197 (UniProt Q8IY81) | 0.103 (inactive)
UniProt Q96BD8_C10 | 0.363 (inactive)
UniProt Q7Z2T5_C265 | 0.161 (inactive)
MED12 C83 (UniProt Q93074) | 0.457 (inactive)
UniProt Q8WYL5_C626 | 1.19 (active)
SND1 C96 (UniProt Q7KZF4) | 0.115 (inactive)
MARC1 C273 (UniProt Q5VT66) | 0.102 (inactive)
FAM122B C155 (UniProt Q7Z309) | 1.05 (active)
UniProt Q8WZA9_C504 | 0.0403 (inactive)
PARK7 C53 (UniProt Q99497) | -0.0888 (inactive)
UniProt Q86YR5_C515 | 1.7 (active)
MMS19 C549 (UniProt Q96T76) | 1.36 (active)
UniProt Q7Z5K2_C94 | 0.262 (inactive)
IPO4 C350 (UniProt Q8TEX9) | 0.564 (inactive)
CCT7 C158 (UniProt Q99832) | 0.152 (inactive)
UniProt Q7RTV0_C61 | 0.11 (inactive)
NGLY1 C197 (UniProt Q96IV0) | 0.0457 (inactive)
KTN1 C1105 (UniProt Q86UP2) | 0.28 (inactive)
RNF25 C360 (UniProt Q96BH1) | 1.07 (active)
NKAP C349 (UniProt Q8N5F7) | 0.496 (inactive)
POM121 C461 (UniProt Q96HA1) | 0.43 (inactive)
